# According to a collection of fitness landscapes (doi:10.1126/science.1257360):
# In all, about 140,000 sequences were measured (“enrichment ratio after two sorts for PhoP signalling”: median about 0, highest 2% from about 11 on). The sample holds the highest values, similar sequences and a random draw of the others, so the mix is not that of the screen.
# B1: PhoQ; a variant is named by its letters at X, in order, P23837 (parent)
# chain: MKKLLRLFFPLSLRVRFLLATAAVVLVLSLAYGMVALIGYSVSFDKTTFRLLRGESNLFYTLAKWENNKLHVELPENIDKQSPTMTLIYDENGQLLWAQRDVPWLMKMIQPDWLKSNGFHEIEADVNDTSLLLSGDHSIQQQLQEVREDDDDAEMTHSVAVNVYPATSRMPKLTIVVVDTIPVELKSSYMVWSWFIYVLSANLLLVIPLLWVAAWWSLRPIEALAKEVRELEEHNRELLNPATTRELTSLVRNLNRLLKSERERYDKYRTTLTDLTHSLKTPLXXLQXXLRSLRSEKMSVSDAEPVMLEQISRISQQIGYYLHRASMRGGTLLSRELHPVAPLLDNLTSALNKVYQRKGVNISLDISPEISFVGEQNDFVEVMGNVLDNACKYCLEFVEISARQTDEHLYIVVEDDGPGIPLSKREVIFDRGQRVDTLRPGQGVGLAVAREITEQYEGKIVAGESMLGGARMEVIFGRQHSAPKDE
# Variants of: B1
# Assay: enrichment ratio after two sorts for PhoP signalling (ratio (wild type AVST 3.29)); higher = more functional
# Details: with PhoP (E. coli)
row,Variant,enrichment ratio
1,EQWF,≤ 0.25
2,TQKS,≤ 0.25
3,TDDA,≤ 0.25
4,HGKC,≤ 0.25
5,ILFG,≤ 0.25
6,SFAM,≤ 0.25
7,SPAM,≤ 0.25
8,WQAM,≤ 0.25
9,SEAM,15.9
10,STAM,12.1
11,SQAM,21.4
12,YTAM,≤ 0.25
13,SERM,≤ 0.25
14,RSGP,≤ 0.25
15,ILCM,≤ 0.25
16,CSYF,≤ 0.25
17,EGPL,≤ 0.25
18,STKG,≤ 0.25
19,TAEP,0.518
20,VSNR,≤ 0.25
21,TGCN,42.2
22,STLN,14.8
23,AKLN,14
24,GGCN,0.54
25,YTLN,8.58
26,ITLN,1.49

row,Variant,enrichment ratio
1,AILN,4.12
2,KYLN,≤ 0.25
3,TTLN,23.9
4,RGCN,≤ 0.25
5,SPLN,≤ 0.25
6,TKLN,8.35
7,AGQV,≤ 0.25
8,QSKK,≤ 0.25
9,HWTI,≤ 0.25
10,QAFH,9.93
11,QFDR,≤ 0.25
12,QGQP,≤ 0.25
13,LKDC,≤ 0.25
14,PWTA,≤ 0.25
15,LSFA,≤ 0.25
16,YDML,≤ 0.25
17,ATLN,17.9
18,NVCN,≤ 0.25
19,AWCN,≤ 0.25
20,RICN,≤ 0.25
21,ATCN,3.42
22,AHCN,≤ 0.25
23,SPCN,≤ 0.25
24,ATQN,≤ 0.25
25,AICN,18.7
26,ADCN,11.5

row,Variant,enrichment ratio
1,TVCN,26.1
2,NICN,≤ 0.25
3,CTFI,9.39
4,DTFW,≤ 0.25
5,LRFL,≤ 0.25
6,IIPK,≤ 0.25
7,EKLK,≤ 0.25
8,QVPD,≤ 0.25
9,ENFI,≤ 0.25
10,QKFY,≤ 0.25
11,ANCN,33
12,SGCK,8.85
13,TDCN,15.7
14,SGCN,11.5
15,VRCN,≤ 0.25
16,SGLN,10.9
17,KDCN,≤ 0.25
18,ASLN,9.05
19,ANLN,8.47
20,ASCN,15.3
21,HWCN,≤ 0.25
22,LTCN,≤ 0.25
23,MIMG,≤ 0.25
24,MYAM,≤ 0.25
25,RCLW,≤ 0.25
26,SMWE,≤ 0.25

row,Variant,enrichment ratio
1,ALQI,≤ 0.25
2,PLLC,≤ 0.25
3,MISF,3.65
4,YTCN,≤ 0.25
5,AALN,8.23
6,TTCN,11.9
7,AACN,12.7
8,KACN,≤ 0.25
9,LWCN,≤ 0.25
10,KGPM,≤ 0.25
11,SMIS,≤ 0.25
12,TEND,23.1
13,TEYD,≤ 0.25
14,MEVI,18.2
15,TEVA,6.58
16,MENM,≤ 0.25
17,MMVI,≤ 0.25
18,NENM,≤ 0.25
19,NEVI,4.98
20,MCVI,≤ 0.25
21,TEGD,≤ 0.25
22,TENM,15.7
23,TEVI,12.8
24,ESVY,≤ 0.25
25,NGGL,≤ 0.25
26,LFQL,≤ 0.25

row,Variant,enrichment ratio
1,KSDP,≤ 0.25
2,FMMA,≤ 0.25
3,TENS,8.17
4,TENY,11.3
5,TENL,6.63
6,PRSQ,≤ 0.25
7,TGHK,≤ 0.25
8,FSEI,≤ 0.25
9,AAMG,9.84
10,YTST,≤ 0.25
11,SEST,18.4
12,NEST,3.45
13,SRST,≤ 0.25
14,SQST,6.97
15,TEST,23.4
16,YEST,12.8
17,FTST,≤ 0.25
18,QEST,1.97
19,PLIK,≤ 0.25
20,AQAT,5.01
21,SLNT,≤ 0.25
22,FKYM,≤ 0.25
23,HFAH,≤ 0.25
24,KASH,≤ 0.25
25,TAAH,19.2
26,TASH,11.7

row,Variant,enrichment ratio
1,TANH,≤ 0.25
2,TAKH,≤ 0.25
3,YMQV,≤ 0.25
4,FCDV,≤ 0.25
5,TINR,15.4
6,TIWS,15.7
7,TIWI,≤ 0.25
8,TIQI,12.3
9,RIQI,≤ 0.25
10,AIQI,0.475
11,TIRM,5.12
12,WINR,≤ 0.25
13,TITS,15.9
14,RINR,≤ 0.25
15,TIYI,4.29
16,TIRA,≤ 0.25
17,KTHN,≤ 0.25
18,SPNA,≤ 0.25
19,NRQT,≤ 0.25
20,APHK,≤ 0.25
21,IMQV,≤ 0.25
22,LPRC,≤ 0.25
23,EVLG,≤ 0.25
